# Experimental data taken from publication PMC5540273 (PLoS ONE, 2017).
# Columns and labels:
# Settings in all cases: concentration: 1 μM,replicates: in singlicate; n = 1
# HASPIN = test system: T1, HASPIN
# T1 construct: gene GSG2
# HCK = test system: HCK
# HIPK1 = test system: HIPK1
# HIPK2 = test system: HIPK2
# HIPK3 = test system: HIPK3
# HIPK4 = test system: HIPK4
# HPK1 = test system: HPK1
# HUNK = test system: HUNK
# ICK = test system: ICK
# IGF1R = test system: IGF1R
# IKK-alpha = test system: T2, IKK-alpha
# T2 construct: gene CHUK
# IKK-beta = test system: T3, IKK-beta
# T3 construct: gene IKBKB
# IKK-epsilon = test system: T4, IKK-epsilon
# T4 construct: gene IKBKE
# INSRR = test system: INSRR
# INSR = test system: INSR
# IRAK1 = test system: IRAK1
# IRAK3 = test system: IRAK3
# IRAK4 = test system: IRAK4
# ITK = test system: ITK
# [1] = test system: JAK1(JH1domain-catalytic)
# 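Further: KINOMEscan kinase panel screen.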
SMILES,%Inh (HASPIN) [%],%Inh (HCK) [%],%Inh (HIPK1) [%],%Inh (HIPK2) [%],%Inh (HIPK3) [%],%Inh (HIPK4) [%],%Inh (HPK1) [%],%Inh (HUNK) [%],%Inh (ICK) [%],%Inh (IGF1R) [%],%Inh (IKK-alpha) [%],%Inh (IKK-beta) [%],%Inh (IKK-epsilon) [%],%Inh (INSRR) [%],%Inh (INSR) [%],%Inh (IRAK1) [%],%Inh (IRAK3) [%],%Inh (IRAK4) [%],%Inh (ITK) [%],%Inh [1] [%]
O=C(NCCCN1CCOC1=O)c1cnc(NCc2cc(Cl)ccc2Cl)nc1NC1CCCC1,0,1,43,15,23,0,29,5,0,0,0,16,13,9,0,23,0,6,18,0
C=CC(=O)Nc1cc2c(Nc3ccc(F)c(Cl)c3)ncnc2cc1OCCCN1CCOCC1 [GW781483],6,32,21,40,0,9,14,0,21,0,0,0,0,0,0,74,2,28,35,0
Cc1cc2cn[nH]c2cc1-c1cccc2c(N)c(C(N)=O)nnc12,0,73,29,50,25,0,11,0,44,0,22,43,0,11,0,27,1,34,,4
Cc1ccc2c(-c3ccncc3)c(-c3ccc(F)cc3)nn2c1.Cl [GW461484],19,0,0,0,1,0,0,12,0,16,9,0,34,0,6,0,0,0,0,11
CNC(=O)c1ccccc1Sc1ccc2c(/C=C/c3ccccn3)n[nH]c2c1,0,8,24,7,6,17,46,0,0,4,,16,5,57,6,0,16,0,0,0
Cc1n[nH]c2ccc(-c3cc(OC[C@@H](N)Cc4ccccc4)cnc3-c3ccoc3)cc12.O=C(O)C(F)(F)F.O=C(O)C(F)(F)F [GSK507358],86,0,9,11,28,11,77,9,0,17,0,0,22,0,0,20,0,4,9,0
O=C(NCCNc1ccnc(NCc2ccc(F)cc2)n1)c1cc2ccccc2s1 [GSK1379944],0,0,0,0,75,0,52,19,0,70,0,83,26,0,2,83,17,18,17,0
Cl.Cl.Nc1nc(-c2ccc3c(N)n[nH]c3c2)cc(N2CCCC(NC(=O)c3ccccc3)C2)n1 (stereo not drawn) [GSK2286775],0,0,0,0,21,0,39,0,22,0,11,24,80,0,27,15,0,20,9,10
Cc1ccc(-n2nc(C(C)(C)C)cc2NC(=O)Nc2ccc(OCCN3CCOCC3)c3ccccc23)cc1 [GW839464],24,23,31,0,0,2,0,3,0,6,29,0,0,0,0,0,27,0,18,0
CN(C)CCOc1ccc(-c2cc(-c3c[nH]nc3-c3ccccn3)ccn2)cc1 [GW835314],0,19,0,0,16,100,0,0,35,8,0,0,0,14,23,9,18,12,15,0
